rTrxR1 inhibitor: rat TrxR1 inhibition; O89049; recombinant rTrxR1, NADPH fluorescence consumption, selenite substrate; Potency, µM (titrated, usually from 114 µM), for inactives: top-dose activity change, negative = inhibition, usual class: inhibitors; 390,000 compounds, 1% hits; AID 588453; further: potency means the concentration at half of the fitted maximal effect; on the % scale 0 is the no-effect control and ±100 the full control effect; nearly all actives have a fitted effect of over 65% in size
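Rat TrxR1 (90 nM in the dispensed reagent) was pre-reduced with 400 uM NADPH for 5 min at room temperature, then incubated with compound for 15 min. After 400 uM selenite was added, NADPH fluorescence (Ex 340/Em 450 nm) was followed for 8 min.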
BRCA1 expr up: activators of BRCA1 expression | MCF7-BRCA1-FFLuc reporter, luminescence, 48 h; response scale: scaled: vehicle 0%, 10 µM genistein 100% | Potency, µM (titrated, usually from 46.1 µM), for the others: at the highest dose activation, actives largely listed as activators | 380,000 compounds, 1.1% hits; further: potency means the concentration at half of the fitted maximal effect; nearly all actives have a fitted effect of over 80% in size
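First, MCF7-BRCA1-FFLuc cells (2000/well) attach for 2 h; next, compounds are pin-added and incubated 48 h at 37 °C; finally, luciferase reagent is added and luminescence read after 15 min.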
TrxR1 substrate: is turned over as a substrate by rat TrxR1 | O89049 | purified TrxR1 substrate turnover, NADPH consumption readout | Potency, µM (series often up to 114 µM), inactives show at the top dose activity change, negative = substrate turnover | 390,000 compounds, 0.01% hits; further: potency means the concentration at half of the fitted maximal effect; on the % scale 0 is the no-effect control and ±100 the full control effect; nearly all actives have a fitted effect of over 50% in size
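Rat TrxR1, dispensed at 90 nM, was prereduced with 400 uM NADPH (final) for 5 min at ~22 deg C, then incubated with compound 15 min before 400 uM selenite. A first-read NADPH fluorescence drop versus no-compound background flagged substrates.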
IL-2 act: activators of IL-2; IL-2 activation reporter assay, cell-based qHTS; stimulated with anti-CD3/CD4/CD28 beads; in transgenic mouse T cells; 360,000 compounds, 0.065% hits; activation, % (series mostly up to about 46 µM); in the data active means activation above about 50%; inconclusive means mostly about 30% to 49%; further: 0% is about no effect
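EGFP and DsRed fluorescence is measured by plate cytometry in unstimulated transgenic mouse T cells exposed to compound for 60 minutes, then stimulated 18 hours at 37 degrees C with anti-CD3/anti-CD4 beads plus anti-CD28.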
Giardia killer: Giardia lamblia killing; Giardia lamblia trophozoite viability; activity change, % at 7.66 µM, hits read low; 340,000 compounds, 0.15% hits; in the data active means activity change below about -80%; inconclusive means between about -30% and that limit;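 further: parasites exposed to compound for two days anaerobically before the ATP read; on the % scale 0 is the no-effect control and ±100 the full control effect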
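Killing of trophozoites was scored by loss of ATP luminescence after a 48 hrs anaerobic exposure to compounds at 37 deg C, using 100 cells per well.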
IDH1 R132H inh: inhibitors of human mutant IDH1 R132H | IDH1-R132H enzyme, NADPH consumption, diaphorase/resazurin fluorescence | Potency, µM (doses to about 76.6 µM), for the others: at the highest dose activity change, negative = inhibition, most hits filed as inhibitors | 390,000 compounds, 0.093% hits | O75874 | AID 602179; further: potency means the concentration at half of the fitted maximal effect; on the % scale 0 is the no-effect control and ±100 the full control effect; nearly all actives have a fitted effect of over 65% in size
Target sequence (O75874 whole entry R132H, stated change not applied): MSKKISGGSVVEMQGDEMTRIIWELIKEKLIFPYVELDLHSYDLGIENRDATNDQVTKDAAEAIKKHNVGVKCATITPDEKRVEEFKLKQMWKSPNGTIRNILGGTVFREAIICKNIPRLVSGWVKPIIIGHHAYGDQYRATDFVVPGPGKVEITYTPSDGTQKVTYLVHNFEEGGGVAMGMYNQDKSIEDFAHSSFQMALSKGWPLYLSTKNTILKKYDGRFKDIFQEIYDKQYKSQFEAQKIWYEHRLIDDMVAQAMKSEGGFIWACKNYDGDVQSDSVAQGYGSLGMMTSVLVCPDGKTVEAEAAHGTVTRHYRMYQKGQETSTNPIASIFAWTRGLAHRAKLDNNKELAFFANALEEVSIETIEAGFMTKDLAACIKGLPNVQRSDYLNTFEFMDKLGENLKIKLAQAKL
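IDH1-R132H (0.5 ug/mL dispensed) in pH 7.5 Tris buffer was preincubated 30 min with compound, then given a substrate mix of 0.016 mM NADPH and 2 mM alpha-KG for 80 min at room temperature; remaining NADPH was read by diaphorase/resazurin fluorescence.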
The depositor's hits bear a star; ? = inconclusive; · = no result shown; [ ] = another dose, or the depositor's remark. Only some compounds are listed: those with a hit (about 2.2% of all), similar ones and a draw of the others. Unless noted, the call rests on the fitted dose curve; in most records, active means well fitted curve in the direction sought with a large enough effect; inconclusive means small, poorly fitted or top-dose-only effect, or another doubt; inactive means no such curve, though single readings can be large; an effect the other way counts as inactive or inconclusive.

SMILES | rTrxR1 inhibitor | BRCA1 expr up | TrxR1 substrate | IL-2 act | Giardia killer | IDH1 R132H inh
Cc1ccc(NC(=O)CCC(=O)c2cccs2)c(Br)c1 | 10% | 6.3µM* | 2% | -3 | 1 | -9%
CCC(=O)N1CCn2c1nc1ccccc12 | 27% | 3% | 9% | -1 | -3 | 0%
COc1cc2c3nnc(-c4ccc(F)cc4)c-3cn(Cc3ccccc3F)c2cc1OC | 16% | -2% | -1% | 87* | -6 | 0%
O=C(COc1ccccc1C(=O)OCC(=O)Nc1cccc2ccccc12)Nc1ccc(Br)cc1 | 3% | 1% | -5% | · | · | ·
Cc1cc(O)ccc1Nc1cc(-c2cccc(N(C)C)c2)ncn1 | · | 5.6µM* | · | 0 | · | ·
COC(=O)c1ccc(C2c3c(oc4cc(C)c(C)cc4c3=O)C(=O)N2c2ccccn2)cc1 (stereo not given) | 18% | · | 4% | · | · | -11%
COc1ccc2c(Sc3ccccc3)c(C(=O)NCCCN3CCCCC3)[nH]c2c1 | 14% | · | 13% | · | · | ·
Nc1ccc2c(c1)C/C(=C/c1ccco1)C2=O | 56µM* | ? | -5% | -3 | -13 | 1%
CCN(CC)C(=O)CSc1nnc2nnc3cc(C)ccc3n12 | -21% | -21% | -20% | 0 | -17 | 0%
S=C(Nc1ccccc1)Nc1ccccn1 | · | 53% | · | 0 | · | -1%
Cc1ccc(SC/C(O)=C(\C#N)c2nc3ccccc3n2C)cc1 | -6% | 13µM* | -3% | 8 | 8 | 7%
CCOC(=O)c1ccc(NC(=O)C(Cc2ccccc2)N2Cc3ccccc3C2=O)cc1 (stereo not given) | 17% | · | -7% | · | · | -19%
Cc1cc(C)c(NC(=O)CSc2cn(CC(=O)N3CCOCC3)c3ccccc23)c(C)c1 | 10% | · | -5% | · | · | 0%
COc1ccc2cc(CCNC(=O)c3cccs3)c(=O)[nH]c2c1 | 22% | 2.8µM* | 6% | -2 | 2 | 3%
Cc1cc(=O)[nH]c2n[nH]c(-c3ccccc3)c12 | -5%[57.1 µM] | 11µM* | 21%[57.1 µM] | 19 | 4 | 4%
Cn1c(SCc2ccccc2[N+](=O)[O-])nnc1-c1cccnc1 | 21% | 11µM* | 6% | -1 | -2 | 3%
Cc1cc(C(=O)Nc2cnc3ccccc3c2)ccc1[N+](=O)[O-] | 17%[57.1 µM] | 3.2µM* | 13%[57.1 µM] | 2 | -9 | -2%
O=C(/C=C/c1cccc(Oc2ccccc2)c1)N1CCOCC1 | 4% | 8.9µM* | -5% | -3 | -3 | 0%
O=C(O)CNC(=O)/C(=C/c1ccco1)NC(=O)/C=C/c1ccccc1 | 11% | -7% | 4% | 0 | -1 | 2%
c1ccc(CSc2nnc(-c3cccnc3)o2)cc1 | 19% | 7.9µM* | 3% | -1 | 12 | 6%
Cc1ccc(Sc2c(C)nn(-c3ccccc3)c2OC(=O)C(C)(C)C)cc1 | 41% | · | 7%[2.29 µM] | · | · | 24%
O=C(Nc1ccc(NC(=O)c2sc3ccccc3c2Cl)cc1Cl)c1ccco1 | 9% | 7.9µM* | 4% | -4 | -20 | 10%
O=C(CSc1ncc2c(n1)-c1ccccc1N(Cc1ccc(F)cc1)S2(=O)=O)c1ccc(Cl)cc1 | 14%[57.1 µM] | · | 7%[57.1 µM] | · | · | -8%
CCOC(=O)C(CC)N1CCN(Cc2ccc(F)cc2)C(=O)C1=O (stereo not given) | 15%[57.1 µM] | -9% | 3%[57.1 µM] | · | · | 0%
CC1(C)CC(=O)C(C(c2ccc(Br)cc2)C2C(=O)CC(C)(C)CC2=O)C(=O)C1 | 7.9µM* | -26% | 10% | 1 | 13 | 0%
SMILES | rTrxR1 inhibitor | BRCA1 expr up | TrxR1 substrate | IL-2 act | Giardia killer | IDH1 R132H inh
O=C(Cn1nc2c(cc1=O)CCCC2)NCc1ccc(Cl)cc1 | 19%[57.1 µM] | · | 0%[57.1 µM] | · | · | -4%
O=C(CSc1nnc(-c2ccncc2)n1Cc1ccccc1)NC1CCCCC1 | 18% | -2% | -1% | -4 | -4 | 8%
S=C(NCc1ccco1)Nc1ccc(Cl)cc1Cl | -17% | 7.9µM* | -5% | 0 | -22 | 1%
O=S1(=O)CCO[C@H]2CCCC[C@@H]2N1Cc1ccccc1F | 10% | · | 6% | · | · | ·
CC1(C)CC(=O)C(C(c2ccc(F)cc2)C2C(=O)CC(C)(C)CC2=O)C(=O)C1 | 4%[57.1 µM] | 6% | -5%[57.1 µM] | -2 | 4 | 0%
CN(C(=O)c1cc(-c2ccccc2)on1)C1CCCCC1 | 11% | 1.6µM* | -3% | 0 | 12 | 2%
O=C(NC(N1CCCC1)C(Cl)(Cl)Cl)c1ccccc1 (stereo not given) | 32µM* | 5% | 2% | -2 | 9 | 2%
CC(=O)C1=C(C)OC(N)=C(C#N)C1c1ccco1 (stereo not given) | 11µM* | -17% | 2%[57.1 µM] | 1 | -7 | 16%
O=C(NNC(=O)c1cccc2ccccc12)c1cccc(Cl)c1 | 9%[57.1 µM] | 3% | 4%[57.1 µM] | 0 | -1 | 5%
CC1CCN(c2nc(-c3ccco3)c3c(c2C#N)CC(C)(C)OC3)CC1 | 8.9µM* | -22% | 21% | -2 | 3 | 5%
CNCc1ccccc1Sc1ccc(O)c(O)c1 | 32µM* | -62% | -10% | -1 | 7 | 17%
COc1ccc(Cl)cc1NC(=O)CSc1nc2ccccc2nc1N1CCCCC1 | 20% | · | 5% | · | · | 0%
CCOC(=O)c1sc(S(C)=O)c2c1CCc1conc1-2 (stereo not given) | 32µM* | -38% | 1% | 0 | -10 | 17%
COc1cccc2ccc(/C=C/c3ccc4c(c3)OCO4)nc12 | -24% | 3.5µM* | 7% | · | -10 | ·
Cc1ccc(-c2csc(N)n2)cc1 | ? | 10µM* | -12% | 0 | 0 | 6%
COc1ccc2c(c1)S/C(=C\C(=O)c1ccncc1)N2C | -2% | 4.5µM* | -2% | 0 | 7 | 3%
Cc1cc(C(=O)C(=O)Nc2nncs2)c(C)n1-c1ccc(Cl)cc1 | 15% | · | 3% | · | · | -22%
COc1cc2cccc(OC)c(=O)c2c(O)c1OC | 18% | 10µM* | -7% | -2 | 1 | 3%
Cc1ccc(C(=O)N/C(=C\c2ccccc2)C(=O)OCc2ccccc2)cc1 | -9% | 7.9µM* | -10% | -1 | -6 | 5%
C=C(CN(C)C)C(=O)c1cc(C)ccc1C | 1.8µM* | -99% | 9%[57.1 µM] | -3 | -10 | 2%
CC(NC(=O)CCc1nnc(Cc2cccc(C(F)(F)F)c2)o1)C1CC1 (stereo not given) | 31% | 55% | 3% | -1 | 0 | 7%

Screening data as filed in PubChem BioAssay.
